# Results as given in PubChem BioAssay (NCATS).
# Records with an inconclusive call do not appear. Unmarked numbers belong to inactive results. Activity calls are given as the source filed them. Calls follow the shape of the dose curve; as a rule, active = well fitted cell-killing curve with a large enough effect; inconclusive = small, poorly fitted or top-dose-only effect, or effect the other way; inactive = no such curve, though single readings can be large or run the other way.
# Assay: Viability qHTS for spleen associated tyrosine kinase inhibitor (SYKi) drug resistant MV4-11 cells (AID 1963824); also: nearly all actives have a fitted effect of over 35% in size
# Settings: SYKi-resistant MV4-11 viability, CellTiter-Glo, 72 h; series mostly up to 45 µM; viability, % of control: at the top concentration
# How it was run: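 CellTiter-Glo luminescence, read 10 min after reagent addition, reports viability after a 72 hr compound exposure. Cells are an MV4-11 line made resistant to SYK inhibition, seeded at 500 per well onto compound-containing plates.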
# Potency is read from the fitted curve at half-maximal effect.
Compound,Potency,"viability, % of control"
Cc1ccc(S(=O)(=O)NCc2ccc(C(=O)NCCN(Cc3ccccc3)C(C)C)cc2)cc1,14.6 µM (active),–
COc1c2c(c(C)c3c1C(=O)OC3)OC1(C)CC(O)C3(O)C(C)(C)OC(=O)CCC3(C)C1C2 (stereo unspecified),–,82.9% [at 17.3 µM]
CC1CC(C(O)C(C)(C)O)OC2CC3(C)C4(C)CCC5C(C)(C)C(=O)CCC5(C)C4CCC3(O)C12O (stereo unspecified),11.2 µM (active),–
COC(=O)c1ccc(OC)cc1O[C@@H]1O[C@H](CO[C@@H]2OC[C@@H](O)[C@H](O)[C@H]2O)[C@@H](O)[C@H](O)[C@H]1O,–,84.6% [at 17.3 µM]
CC1(C)C=Cc2c(ccc3c2N=C2C(C)(C)[C@@H]4C[C@]56CCCN5C(=O)[C@@]4(C[C@]23O)NC6=O)O1,–,87.6% [at 17.3 µM]
C/C=C/C=C/C=C/C(=O)O[C@@H]1C=C(CO)C(O)(C(=O)OC)[C@@]2(C)CCCC(C)(C)C12 (stereo partly specified),10 µM (active),–
O=C(/C=C\c1ccc(O)cc1)N[C@@H](Cc1ccc(O)cc1)C(=O)O,–,97.6%
COC1OC(O)C2(CCC3(O2)C(C)CC2OC(=O)C4(C)CCCC3(C)C24)C1O (stereo unspecified),–,92.8%
Cc1cc(N)c2ccccc2[n+]1CCCCCCCCCC[n+]1c(C)cc(N)c2ccccc21,0.58 µM (active),–
COc1cc(N(C)CCN(C)C)c(N)cc1Nc1nccc(-c2cn(C)c3ccccc23)n1,10.3 µM (active),–
O=C1CCCC2=C1C(c1ncccc1Br)N=C(Nc1nc3ccccc3o1)N2 (stereo unspecified),2.59 µM (active),–
COC(=O)C1=COC(OC2OC(CO)C(O)C(O)C2O)C2C1CC(OC(=O)C(O)CC(=O)O)C2C (stereo unspecified),–,91.4% [at 17.3 µM]
C=CCc1ccc(OC(C)Cc2ccc(OC)c(OC)c2)c(OC)c1 (stereo unspecified),12.8 µM (active),–
COc1cc(O)c(C(=O)CCc2ccc(O)cc2)c(O[C@@H]2O[C@H](CO)[C@@H](O)[C@H](O)[C@H]2O)c1,11.2 µM (active),–
N#Cc1ccc(-c2cnc3[nH]cc(NC(=O)c4cccnc4)c3c2)cc1,0.92 µM (active),–
C=C1C(O)CC2C(C(=O)O)=COC(O[C@@H]3O[C@H](COC(=O)c4ccc(O)cc4)[C@@H](O)[C@H](O)[C@H]3O)C12 (stereo partly specified),–,102% [at 17.3 µM]

Compound,Potency,"viability, % of control"
CCN(CC)CCN(Cc1ccc(-c2ccc(C(F)(F)F)cc2)cc1)C(=O)Cn1c(SCc2ccc(F)cc2)nc(=O)c2c1CCC2,3.26 µM (active),–
O=S(=O)(/N=C/c1c(O)ccc2ccccc12)c1cccs1,–,86.6%
CC(C)C(=O)OC[C@H]1O[C@@H](n2ccc(N)nc2=O)[C@](C)(F)[C@@H]1OC(=O)C(C)C,–,68.8%
C#C[C@]1(O)CC[C@H]2[C@@H]3CCC4=C/C(=N/O)CC[C@@H]4[C@H]3CC[C@@]21CC,25.9 µM (active),–
C/C=C1\[C@H](O[C@@H]2O[C@H](CO)[C@@H](O)[C@H](O)[C@H]2O)OC=C(C(=O)OC)[C@H]1CC(=O)OC[C@H]1O[C@@H](OCCc2ccc(O)cc2)[C@H](O)[C@@H](O)[C@@H]1O,–,81.4% [at 17.3 µM]
[2H]C([2H])(Nc1nc(-c2ccccc2C([2H])(C([2H])([2H])[2H])C([2H])([2H])[2H])ncc1C)c1ccc(-n2ccnn2)cc1,11.8 µM (active),–
C/C=C(\C)C(=O)O[C@@H]1[C@@H](C)[C@]2(O)[C@@H]3C=C(C)C(=O)[C@H]3CC(CO)=C[C@H]2C2C(C)(C)[C@@]21OC(=O)C(C)CC (stereo partly specified),0.448 µM (active),–
COc1ccc([C@@]2(O)c3c(ccc(CC=C(C)C)c3O)NC(=O)[C@@H]2OC)cc1,14.3 µM (active),–
COc1cc(C(CO)C(OC2OC(CO)C(O)C(O)C2O)c2ccc(O)c(OC)c2)ccc1O (stereo unspecified),–,98.3% [at 17.3 µM]
COC1CC(=O)C23C(=O)NC(CC(C)C)C2C(C)C(C)=CC3/C=C(\C)CCC(O)C1O (stereo unspecified),1.78 µM (active),–
Oc1ccc(-c2cnc3ccc(NCc4ccco4)nn23)cc1,0.092 µM (active),–
C=C1C(=O)OC2/C=C(/C)C3=CC(=O)C(C)(CC(OC(=O)/C(C)=C/COC(C)=O)C12)O3 (stereo unspecified),0.796 µM (active),–
COC1CC(=O)C23C(=O)NC(CC(C)C)C2C(C)C(C)=CC3/C=C(\C)CCC1O (stereo unspecified),7.96 µM (active),–
CCOC(=O)Nc1nc2ccccc2[nH]1,10.3 µM (active),–
C=C1CCN([C@H](C)[C@](O)(Cn2cncn2)c2ccc(F)cc2F)CC1,14.6 µM (active),–
